# Screening results: PubChem, National Center for Advancing Translational Sciences (NCATS)
# IL2 activator – activators of IL-2; IL-2 activation reporter assay, cell-based qHTS; stimulated with anti-CD3/CD4/CD28 beads; in transgenic mouse T cells; activation, % (series mostly up to about 46 µM); 360,000 compounds, 0.065% hits; AID 652025; in the data active = activation above about 50%; inconclusive = mostly about 30% to 49%; note: 0% is about no effect
#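 EGFP and DsRed fluorescence is measured by plate cytometry in unstimulated transgenic mouse T cells exposed to compound for 60 minutes, then stimulated 18 hours at 37 degrees C with anti-CD3/anti-CD4 beads plus anti-CD28.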
# Vif-APOBEC3G blk – blocks the Vif interaction with human APOBEC3G | Q9HC16 | HeLa A3G-eYFP + Vif (tagged APOBEC3G with the HIV-1 protein that degrades it), YFP fluorescence, overnight | Potency, µM (titrated, usually from 46.1 µM), inactives show at the highest dose activity, negative = active, hits mostly inhibitors | 410,000 compounds, 0.076% hits; note: potency is the fitted concentration of half-maximal effect; % is set by controls: 0 for no effect and ±100 for the full control effect; nearly all actives have a fitted effect of over 60% in size
# Target sequence (Q9HC16 whole entry, looked up): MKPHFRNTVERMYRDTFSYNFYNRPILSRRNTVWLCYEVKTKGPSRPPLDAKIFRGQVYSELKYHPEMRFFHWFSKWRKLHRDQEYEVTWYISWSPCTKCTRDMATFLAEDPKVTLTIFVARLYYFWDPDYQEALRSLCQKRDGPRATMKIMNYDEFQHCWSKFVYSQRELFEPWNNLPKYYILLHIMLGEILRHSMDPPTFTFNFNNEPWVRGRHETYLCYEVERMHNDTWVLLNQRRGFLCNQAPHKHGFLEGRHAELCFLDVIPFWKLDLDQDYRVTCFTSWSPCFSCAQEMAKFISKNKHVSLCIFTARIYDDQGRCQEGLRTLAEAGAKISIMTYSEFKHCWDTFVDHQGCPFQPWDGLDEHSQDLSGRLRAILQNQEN
#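 Read-out is eYFP fluorescence (Ex 488/Em 500-530) from Vif-expressing HeLa A3G-eYFP cells; more signal means A3G escaped Vif-mediated degradation. Cells plated overnight, compound pinned in, incubated overnight at 37 deg C.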
# PKM2 act – PKM2 (human) enzyme activation; P14618; purified PKM2, Kinase-Glo ATP luminescence, activation; response scale: 0% is enzyme alone, no compound; Potency, µM (doses to about 57.5 µM), for inactives: at the highest dose activation, most hits filed as activators; 260,000 compounds, 0.34% hits; AID 1631; note: potency is the fitted concentration of half-maximal effect; % is set by controls: 0 for no effect and ±100 for the full control effect; nearly all actives have a fitted effect of over 55% in size
#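 hPK-M2, >95% pure; 0.1 mM ADP / 0.5 mM PEP final; imidazole pH7.2 buffer w/ 7 mM MgCl2, 50 mM KCl; 1 h RT; Kinase-Glo lum. Intermediate enzyme activity for dual inhibitor/activator qHTS.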
# Vif-APOBEC3F blk – Vif-A3F binding inhibition; AID 602313; 390,000 compounds, 0.2% hits; HeLa A3F-eYFP + Vif (tagged APOBEC3F with the HIV-1 protein that degrades it), YFP fluorescence increase; Potency, µM (highest dose often 46.1 µM), for inactives: at the top dose activity, negative = active; note: potency is the fitted concentration of half-maximal effect; % of control where 0% means no effect; nearly all actives have a fitted effect of over 65% in size
#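 HeLa cells stably expressing A3F-eYFP plus Vif, plated and incubated overnight at 37 deg C, then exposed to compounds overnight at 37 deg C. Blocked degradation read as raised yellow fluorescence (Ex 488/Em 500-530).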
# * hit, by the source's call; u = inconclusive; x = not tested or not shown. The list is not random: actives were taken first. Their share in the collection is about 0.53%. Unless noted, calls come from the whole dose curve; as a rule, active = well fitted curve in the direction sought with a large enough effect; inconclusive = small, poorly fitted or top-dose-only effect, or another doubt; inactive = no such curve, though single readings can be large; an effect the other way counts as inactive or inconclusive.
SMILES,IL2 activator,Vif-APOBEC3G blk,PKM2 act,Vif-APOBEC3F blk
CCOc1ccc(-c2cc3nc(C4CCN(C(=O)OC(C)(C)C)CC4)c(C(=O)Nc4ccc(C)cc4C)cn3n2)cc1,x,-8%,x,-3%
CCCc1noc(-c2ccc(NCc3ccccc3OC)c([N+](=O)[O-])c2)n1,x,-1%,x,1%
COc1ccccc1CNC(=O)c1ccc(Nc2nc3ccccc3n3nnnc23)cc1,x,-28%,x,22µM*
COC(=O)c1cccc(-n2c(CCC(=O)O)ccc2-c2cccs2)c1,-2,-1%,18µM*,3%
COc1ccccc1S(=O)(=O)N1CCN(S(=O)(=O)c2ccccc2C#N)CC1,-1,5%,2µM*,1%
COc1ccccc1CNC(=O)C(C)n1ccc2cc(S(=O)(=O)N3CCCC3)ccc21 (stereo unspecified),x,-5%,x,4%
COc1ccc(/C=c2\s/c(=C/C(=O)c3ccc(C)cc3)[nH]c2=O)c(OC)c1,-1,u,-13%,25µM*
CC(C)c1nc(SCC(=O)Nc2ccc([N+](=O)[O-])cc2Br)n[nH]1,-3,0%,u,-2%
Cc1cc(NC(=O)CSc2ncccn2)no1,1,-1%,7%,-1%
COC(=O)c1c(N2C(=O)CC(Sc3ccccc3C(=O)O)C2=O)sc2c1CCCC2 (stereo unspecified),-2,-2%,7.9µM*,0%
Cc1nc(SCC(=O)c2ccccc2)c(C#N)c(-c2ccco2)c1C(=O)NCc1ccco1,1,u,25µM*,u
CC1=CC(C)(C)Nc2ccc(OC(=O)c3cccnc3)cc21,-1,u,16%,u
Cc1ccccc1OCC(=O)Nc1ccc(OCc2cc(=O)n3ccsc3n2)cc1,x,-2%,x,0%
Cc1ccnc(N2C(=O)c3cccc4c([N+](=O)[O-])ccc(c34)C2=O)c1,3,4%,-1%,u
O=C(NCc1ccco1)/C(=C\c1cccs1)NC(=O)c1ccsc1,1,-2%,1%,2%
CC[n+]1ccnc2ccccc21,x,-22%,x,x
Cc1ccc(S(=O)(=O)N2CCN(S(=O)(=O)c3ccc4c(c3)OCCO4)CC2)cc1,0,-3%,u,x
COCCCNC(=O)C[C@@H]1C[C@@]2(C(=O)OC)CCCCC=C2N(Cc2ccc(Cl)cc2Cl)C1=O,0,x,x,x
COC(=O)CSC1=C(C#N)C(c2ccccc2)CC(=O)N1 (stereo unspecified),-1,u,-3%,-4%
COc1ccc(/C=C2\SC(N)=NC2=O)cc1Br,0,1%,11%,5%
CC(C)(C)c1ccc(C(=O)c2c[nH]c(C(=O)O)c2)cc1,-1,2%,32µM*,-37%
O=C1CCc2cc(S(=O)(=O)N3CCN(c4ccccc4F)CC3)ccc2N1,2,3%,4%,3%
Cc1cccc(C(=O)Nc2ccccc2SCC(=O)Nc2ccc(C)c(Cl)c2)c1,1,1%,0%,-9%
Nc1nc(-c2ccccc2)c(-c2ccccc2)s1,-1,1%,5%,3%
COc1ccc(C2CC(c3ccncc3)=NN2c2ccc(S(N)(=O)=O)cc2)cc1 (stereo unspecified),0,u,x,11µM*
SMILES,IL2 activator,Vif-APOBEC3G blk,PKM2 act,Vif-APOBEC3F blk
Cc1cc(N2CCN(S(=O)(=O)c3ccc4c(c3)OCCO4)CC2)n2ncnc2n1,-1,1%,25µM*,-3%
O=C(NCc1ccc(/C=c2\sc3n(c2=O)CCN=3)o1)C(=O)Nc1ccccc1,x,x,20µM*,x
Cc1ccc(-c2ccc(/C=N/NC(N)=S)o2)cc1,-6,-19%,0%,5.6µM*
CCCN1C(=O)/C(=C/c2ccc(N3CCCC3)c(C)c2)NC1=S,24,u,-5%,u
CCn1c(=O)c2sccc2n2c(CCCC(=O)Nc3ccc(OC)c(OC)c3)nnc12,x,-8%,x,7%
O=C1c2oc3ccccc3c(=O)c2C(c2cccc(Br)c2)N1Cc1ccco1 (stereo unspecified),-1,0%,20µM*,-1%
O=C(NCc1ccco1)/C(=C\c1cccs1)NC(=O)c1ccco1,-1,-2%,28µM*,-18%
CCC(=O)N1CCc2cc(CNC(=O)Nc3ccc(OC)cc3OC)ccc21,x,-1%,x,1%
Cc1nnc(NC(=O)c2sc3nc(-c4cccs4)cc(C(F)(F)F)c3c2N)s1,11,u,10%,7.1µM*
